Test results reported in the supplement of paper PMC10849652.
The full data set covers some 8,800 targets. This sample favours those with a hit. About 0.5% of all pairs of compound and target were hits.

How the values were obtained:
Assay in all cases: log2 fold change, soluble protein after heating vs DMSO (PISA); higher = thermal stabilisation; K562 lysate, 10 uM; active = over 0.2 and 3.5 SD of the protein, either way, in both replicates (recomputed)
[1] = compound: C1=CC=C(C=C1)[C@H](COC2=CC3=C(C=C2)NC(=O)N3)NC(=O)C4=CC=CN(C4=O)CC5=CC(=C(C=C5)F)F
Method in brief: (§1)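 Dounce homogenisation of K562 pellets in PBS pH 7.4 with 1 mM MgCl2 produced a crude extract, used at 1 mg/mL protein. Exposure to 10 μM compound lasted 30 min, and aliquots were then heated for 3 min across 48°C-58°C, pooled and brought to 0.5% NP-40 at 4°C. The supernatant after 21,000xg for 90 min was quantified by TMTpro 16plex LC-MS/MS with channel sums equalised. Duplicate values are given as log-two fold change in thermal stability relative to solvent controls.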

[2] = compound: CC1=C(SC2=C1C(=N[C@H](C3=NN=C(N32)C)CC(=O)N)C4=CC=C(C=C4)Cl)C
Method in brief: as §1

[3] = compound: CC1=C2C(=CC=C1)N=C(N(C2=O)C3=CC=CC=C3C)CN4C=NC5=C(N=CN=C54)N
Method in brief: as §1

[4] = compound: Cc1sc2c(c1C)C(c1ccc(Cl)cc1)=N[C@@H](CC(=O)OC(C)(C)C)c1nnc(C)n1-2
Method in brief: as §1

[5] = compound: c1ccc([C@@H]2C[C@H]2NC2CCNCC2)cc1
Method in brief: as §1

Measured: log2 fold change

CAPNS1 (UniProt U3KPR7)
inactive: [1] 0.019 | [2] 0.122

ATR (UniProt Q13535)
inactive: [1] -0.061 | [2] -0.036 | [3] -0.04 | [4] 0.003 | [5] -0.095

CAD (UniProt P27708)
inactive: [1] -0.011 | [2] 0.009 | [3] 0.003 | [4] 0.022 | [5] 0.002

CDC40 (UniProt O60508)
inactive: [1] 0.036 | [2] 0.003 | [3] -0.099 | [4] 0.099 | [5] -0.03

C16orf70 (UniProt Q9BSU1)
UniProt Q9BSU1, sequence (Q9BSU1 whole entry, looked up): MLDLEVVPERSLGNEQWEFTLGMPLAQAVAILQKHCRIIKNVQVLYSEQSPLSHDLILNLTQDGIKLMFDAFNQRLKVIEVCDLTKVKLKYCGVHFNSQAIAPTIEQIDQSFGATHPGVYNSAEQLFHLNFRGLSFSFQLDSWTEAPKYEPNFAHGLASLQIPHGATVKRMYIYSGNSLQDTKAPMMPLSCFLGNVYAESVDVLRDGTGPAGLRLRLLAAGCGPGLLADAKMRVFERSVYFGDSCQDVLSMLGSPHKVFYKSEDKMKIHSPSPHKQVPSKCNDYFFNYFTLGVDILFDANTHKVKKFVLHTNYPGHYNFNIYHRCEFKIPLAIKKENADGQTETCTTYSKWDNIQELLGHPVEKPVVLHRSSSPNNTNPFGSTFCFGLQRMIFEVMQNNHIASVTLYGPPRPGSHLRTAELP
inactive: [1] -0.007 | [2] -0.073 | [3] -0.071 | [4] 0.033

BCKDHB (UniProt P21953)
inactive: [1] 0.027 | [2] 0.023 | [3] 0.09 | [4] 0.074 | [5] 0.119

C5orf51 (UniProt A6NDU8)
UniProt A6NDU8, sequence (A6NDU8 whole entry, looked up): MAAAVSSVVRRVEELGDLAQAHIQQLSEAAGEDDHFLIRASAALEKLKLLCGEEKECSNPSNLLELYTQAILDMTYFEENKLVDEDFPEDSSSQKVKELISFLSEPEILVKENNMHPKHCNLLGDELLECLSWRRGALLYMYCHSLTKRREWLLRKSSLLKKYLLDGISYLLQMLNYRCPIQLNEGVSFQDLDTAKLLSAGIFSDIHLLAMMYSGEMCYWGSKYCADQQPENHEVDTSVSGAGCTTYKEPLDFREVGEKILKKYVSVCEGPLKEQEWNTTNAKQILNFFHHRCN
inactive: [1] -0.047 | [2] -0.023 | [3] 0.001 | [4] -0.026 | [5] 0.092

CDK13 (UniProt Q14004)
inactive: [1] -0.091 | [2] -0.031 | [3] -0.052 | [4] 0.049 | [5] 0.052

CDC7 (UniProt O00311)
inactive: [1] -0.063 | [2] 0.084 | [3] 0.019 | [4] 0.003 | [5] 0.008

BRAT1 (UniProt Q6PJG6)
inactive: [1] -0.043 | [2] -0.005 | [3] 0.027 | [4] 0.005 | [5] 0.003

CCDC130 (UniProt P13994)
inactive: [1] 0.01 | [2] 0.038

ATG13 isoform 2 (UniProt O75143)
inactive: [1] 0.001 | [2] 0.026 | [3] 0.055 | [4] 0.045 | [5] -0.166

C18orf25 isoform 2 (UniProt Q96B23)
inactive: [1] -0.005 | [2] 0.224 | [3] 0.008 | [4] 0.089 | [5] -0.003

CASP3 (UniProt P42574)
inactive: [1] 0.051 | [2] -0.011 | [3] 0.039 | [4] 0.051 | [5] 0.103

CBFA2T3 (UniProt O75081)
inactive: [1] -0.029 | [2] -0.01 | [3] 0.058 | [4] 0.009 | [5] 0.019

CANX isoform 2 (UniProt P27824)
inactive: [1] 0.05 | [2] -0.022 | [3] -0.005 | [4] -0.027 | [5] -0.046

CCT6A (UniProt P40227)
inactive: [1] 0.007 | [2] -0.007 | [3] -0.01 | [4] 0.004 | [5] 0.025

CCNH (UniProt P51946)
UniProt P51946, sequence (P51946 whole entry, looked up): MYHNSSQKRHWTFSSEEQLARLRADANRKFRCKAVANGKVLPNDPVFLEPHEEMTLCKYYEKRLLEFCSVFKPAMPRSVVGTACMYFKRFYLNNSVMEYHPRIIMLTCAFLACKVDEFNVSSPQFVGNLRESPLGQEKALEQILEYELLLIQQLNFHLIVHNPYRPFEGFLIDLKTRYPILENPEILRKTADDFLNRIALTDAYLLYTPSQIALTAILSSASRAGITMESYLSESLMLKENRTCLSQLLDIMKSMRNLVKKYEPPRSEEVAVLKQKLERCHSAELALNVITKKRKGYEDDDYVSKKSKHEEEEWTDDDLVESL
inactive: [1] -0.028 | [2] -0.004 | [3] 0.022 | [4] -0.039 | [5] -0.01

C19orf54 (UniProt Q5BKX5)
inactive: [1] 0.04 | [2] 0.102 | [3] -0.007 | [4] 0.033 | [5] 0.043

CCNY (UniProt Q8ND76)
inactive: [1] -0.04 | [2] 0.048 | [3] -0.104 | [4] -0.064 | [5] -0.028

ATP11A (UniProt P98196)
inactive: [1] 0.04 | [2] -0.014 | [3] -0.004 | [4] 0.005 | [5] -0.026

ATG4A (UniProt Q8WYN0)
UniProt Q8WYN0, sequence (Q8WYN0 whole entry, looked up): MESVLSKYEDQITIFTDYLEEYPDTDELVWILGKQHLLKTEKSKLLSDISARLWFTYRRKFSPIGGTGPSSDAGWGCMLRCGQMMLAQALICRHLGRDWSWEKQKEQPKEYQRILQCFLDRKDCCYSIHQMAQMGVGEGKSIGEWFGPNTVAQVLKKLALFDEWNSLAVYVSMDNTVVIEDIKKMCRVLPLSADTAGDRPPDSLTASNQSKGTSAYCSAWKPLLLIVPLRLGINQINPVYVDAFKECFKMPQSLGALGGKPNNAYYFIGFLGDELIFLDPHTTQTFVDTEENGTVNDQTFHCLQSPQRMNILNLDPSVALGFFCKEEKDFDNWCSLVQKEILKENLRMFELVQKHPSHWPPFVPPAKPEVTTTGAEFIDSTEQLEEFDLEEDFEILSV
inactive: [1] 0.008 | [2] 0.022 | [3] 0.068 | [4] -0.01 | [5] -0.103

CDK16 isoform 2 (UniProt Q00536)
inactive: [1] -0.02 | [2] -0.059 | [3] -0.11 | [4] -0.011 | [5] -0.049

CHD4 isoform 2 (UniProt Q14839)
inactive: [1] 0 | [2] 0.003 | [3] 0.029 | [4] 0.021 | [5] 0.009

CDKN2AIP (UniProt Q9NXV6)
inactive: [1] 0.01 | [2] 0.024 | [3] 0.027 | [4] -0.041 | [5] -0.013

ATE1 isoform 2 (UniProt O95260)
inactive: [1] -0.015 | [2] -0.008 | [3] -0.004 | [4] 0.009 | [5] -0.087

CDC42BPA isoform 6 (UniProt Q5VT25)
inactive: [1] 0.008 | [2] -0.003 | [3] -0.008 | [4] 0.026 | [5] 0.052

BLM (UniProt P54132)
inactive: [1] 0.059 | [2] 0.03 | [3] -0.005 | [4] -0.002 | [5] 0.114

CCP110 (UniProt O43303)
inactive: [1] -0.026 | [2] 0.093 | [3] 0.104 | [4] -0.143

ATAD3B (UniProt Q5T9A4)
UniProt Q5T9A4, sequence (Q5T9A4 whole entry, looked up): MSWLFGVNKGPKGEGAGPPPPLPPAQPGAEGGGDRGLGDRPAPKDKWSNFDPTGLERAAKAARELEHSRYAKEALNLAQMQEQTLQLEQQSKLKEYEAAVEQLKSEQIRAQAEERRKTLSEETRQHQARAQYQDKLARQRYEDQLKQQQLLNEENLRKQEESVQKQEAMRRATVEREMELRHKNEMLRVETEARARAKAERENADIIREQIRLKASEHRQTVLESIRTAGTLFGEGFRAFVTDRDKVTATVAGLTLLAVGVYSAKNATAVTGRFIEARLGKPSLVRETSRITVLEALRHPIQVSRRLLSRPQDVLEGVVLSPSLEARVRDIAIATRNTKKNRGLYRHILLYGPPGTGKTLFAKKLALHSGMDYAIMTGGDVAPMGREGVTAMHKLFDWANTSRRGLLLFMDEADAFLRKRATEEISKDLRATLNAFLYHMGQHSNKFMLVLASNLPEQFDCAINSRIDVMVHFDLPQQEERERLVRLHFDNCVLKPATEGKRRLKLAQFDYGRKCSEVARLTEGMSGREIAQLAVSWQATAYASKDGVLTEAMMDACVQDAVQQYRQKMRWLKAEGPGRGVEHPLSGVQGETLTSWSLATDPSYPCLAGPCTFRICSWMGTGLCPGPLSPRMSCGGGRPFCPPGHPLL
inactive: [1] 0.082 | [2] -0.033 | [3] -0.021 | [4] 0.047 | [5] 0.172

CDC16 (UniProt Q13042)
UniProt Q13042, sequence (Q13042 whole entry, looked up): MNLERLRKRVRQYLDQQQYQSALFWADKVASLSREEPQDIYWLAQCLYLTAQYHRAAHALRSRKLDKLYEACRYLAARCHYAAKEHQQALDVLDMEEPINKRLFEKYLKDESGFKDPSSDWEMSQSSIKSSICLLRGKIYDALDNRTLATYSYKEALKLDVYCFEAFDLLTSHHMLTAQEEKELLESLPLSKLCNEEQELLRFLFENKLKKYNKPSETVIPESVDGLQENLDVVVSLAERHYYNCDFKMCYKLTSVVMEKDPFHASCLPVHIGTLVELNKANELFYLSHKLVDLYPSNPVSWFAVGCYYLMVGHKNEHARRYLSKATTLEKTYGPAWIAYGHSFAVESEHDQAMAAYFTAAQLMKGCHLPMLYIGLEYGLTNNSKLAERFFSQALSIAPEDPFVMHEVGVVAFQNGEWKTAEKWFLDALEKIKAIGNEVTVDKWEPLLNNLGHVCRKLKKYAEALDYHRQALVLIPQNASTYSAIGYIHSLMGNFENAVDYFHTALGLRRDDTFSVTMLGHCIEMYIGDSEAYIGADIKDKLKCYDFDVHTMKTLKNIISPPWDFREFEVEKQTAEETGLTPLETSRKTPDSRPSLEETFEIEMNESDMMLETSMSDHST
inactive: [1] -0.038 | [2] 0.027 | [3] 0.025 | [4] 0.03 | [5] 0.021

CAPNS1 (UniProt P04632)
inactive: [1] 0 | [2] -0.041 | [3] -0.067 | [4] 0.057 | [5] -0.014

CCNC (UniProt P24863)
UniProt P24863, sequence (P24863 whole entry, looked up): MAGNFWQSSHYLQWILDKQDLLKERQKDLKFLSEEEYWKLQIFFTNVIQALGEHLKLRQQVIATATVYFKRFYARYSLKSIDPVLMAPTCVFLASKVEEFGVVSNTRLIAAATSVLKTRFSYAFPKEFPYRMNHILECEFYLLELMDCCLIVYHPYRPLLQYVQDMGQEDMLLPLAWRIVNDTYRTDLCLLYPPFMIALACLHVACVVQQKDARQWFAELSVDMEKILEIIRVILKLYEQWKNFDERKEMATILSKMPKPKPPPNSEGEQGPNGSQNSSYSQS
inactive: [1] 0.045 | [2] -0.09 | [3] -0.035 | [4] -0.036 | [5] -0.129

CEP120 (UniProt Q8N960)
UniProt Q8N960, sequence (Q8N960 whole entry, looked up): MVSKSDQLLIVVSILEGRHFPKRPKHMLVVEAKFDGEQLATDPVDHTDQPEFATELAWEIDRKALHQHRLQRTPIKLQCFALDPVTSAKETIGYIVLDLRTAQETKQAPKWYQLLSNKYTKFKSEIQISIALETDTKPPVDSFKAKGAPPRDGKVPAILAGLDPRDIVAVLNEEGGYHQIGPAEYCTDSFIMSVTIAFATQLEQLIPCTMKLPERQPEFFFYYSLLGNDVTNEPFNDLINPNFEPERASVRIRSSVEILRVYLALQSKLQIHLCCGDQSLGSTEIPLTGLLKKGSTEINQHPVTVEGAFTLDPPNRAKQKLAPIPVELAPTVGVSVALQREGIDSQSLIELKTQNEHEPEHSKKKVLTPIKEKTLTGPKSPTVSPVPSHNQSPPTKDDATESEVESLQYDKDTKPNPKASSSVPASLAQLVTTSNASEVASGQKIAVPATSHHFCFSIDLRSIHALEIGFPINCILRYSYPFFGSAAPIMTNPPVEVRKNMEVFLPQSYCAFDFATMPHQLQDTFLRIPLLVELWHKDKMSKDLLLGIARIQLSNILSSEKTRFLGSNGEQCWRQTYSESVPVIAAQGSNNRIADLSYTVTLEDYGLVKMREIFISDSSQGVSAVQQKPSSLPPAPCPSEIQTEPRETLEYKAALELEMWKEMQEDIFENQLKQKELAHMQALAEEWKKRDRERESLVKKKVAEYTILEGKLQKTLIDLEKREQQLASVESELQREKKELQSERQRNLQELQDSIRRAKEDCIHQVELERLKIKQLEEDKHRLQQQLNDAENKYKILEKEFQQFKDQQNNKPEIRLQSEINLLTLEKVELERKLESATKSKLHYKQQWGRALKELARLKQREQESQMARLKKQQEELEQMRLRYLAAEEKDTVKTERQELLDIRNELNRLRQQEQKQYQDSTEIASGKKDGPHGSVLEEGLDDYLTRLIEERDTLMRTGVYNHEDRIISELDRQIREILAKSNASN
inactive: [1] -0.074 | [2] 0.097 | [3] 0.145 | [4] -0.169 | [5] 0.184

CDK9 isoform 2 (UniProt P50750)
UniProt P50750, sequence (P50750 whole entry, looked up): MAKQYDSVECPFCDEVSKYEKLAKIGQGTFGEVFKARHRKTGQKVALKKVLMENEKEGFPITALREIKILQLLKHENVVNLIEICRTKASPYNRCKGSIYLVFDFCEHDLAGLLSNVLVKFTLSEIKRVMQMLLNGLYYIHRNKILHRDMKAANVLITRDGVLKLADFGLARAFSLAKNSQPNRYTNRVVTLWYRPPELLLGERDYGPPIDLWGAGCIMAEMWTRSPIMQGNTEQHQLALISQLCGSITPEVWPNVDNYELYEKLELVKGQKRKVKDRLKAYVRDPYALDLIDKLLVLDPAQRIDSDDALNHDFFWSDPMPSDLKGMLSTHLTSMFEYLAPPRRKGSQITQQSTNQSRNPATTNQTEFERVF
inactive: [1] -0.001 | [2] -0.043 | [3] -0.015 | [4] -0.008 | [5] -0.114

CDAN1 (UniProt Q8IWY9)
inactive: [1] -0.011 | [2] 0.011 | [3] 0.062 | [4] 0.026 | [5] 0.005

CHD5 (UniProt Q8TDI0)
inactive: [1] -0.039 | [2] 0.003 | [3] -0.002 | [4] 0.085 | [5] 0.032

ATG4B (UniProt Q9Y4P1)
inactive: [1] 0.004 | [2] 0.034 | [3] 0.017 | [4] -0.002 | [5] 0.051

CEP41 (UniProt Q9BYV8)
UniProt Q9BYV8, sequence (Q9BYV8 whole entry, looked up): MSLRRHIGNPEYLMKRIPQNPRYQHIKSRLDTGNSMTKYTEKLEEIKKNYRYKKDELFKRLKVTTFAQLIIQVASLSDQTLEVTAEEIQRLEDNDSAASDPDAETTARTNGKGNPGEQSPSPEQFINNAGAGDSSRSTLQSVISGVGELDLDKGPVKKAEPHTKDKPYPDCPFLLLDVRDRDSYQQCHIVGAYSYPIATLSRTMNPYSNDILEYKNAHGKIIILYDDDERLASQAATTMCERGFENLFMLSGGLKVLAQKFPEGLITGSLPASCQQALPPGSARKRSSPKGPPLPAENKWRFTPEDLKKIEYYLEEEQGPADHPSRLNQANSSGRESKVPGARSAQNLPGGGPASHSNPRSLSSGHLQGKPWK
inactive: [1] -0.026 | [2] -0.06 | [3] -0.106 | [4] -0.068 | [5] -0.045

CCAR2 (UniProt Q8N163)
inactive: [1] 0.001 | [2] 0.005 | [3] -0.007 | [4] 0.003 | [5] 0.004

CCDC25 (UniProt Q86WR0)
inactive: [1] 0.008 | [2] 0.035 | [3] 0.023 | [4] -0.015 | [5] 0.164

CAPN15 (UniProt O75808)
inactive: [1] -0.047 | [2] 0.063 | [3] -0.017 | [4] -0.011 | [5] 0.056

C12orf45 (UniProt Q8N5I9)
inactive: [1] 0.074 | [2] 0 | [3] -0.007 | [4] -0.008 | [5] -0.122

CDKN1B (UniProt P46527)
UniProt P46527, sequence (P46527 whole entry, looked up): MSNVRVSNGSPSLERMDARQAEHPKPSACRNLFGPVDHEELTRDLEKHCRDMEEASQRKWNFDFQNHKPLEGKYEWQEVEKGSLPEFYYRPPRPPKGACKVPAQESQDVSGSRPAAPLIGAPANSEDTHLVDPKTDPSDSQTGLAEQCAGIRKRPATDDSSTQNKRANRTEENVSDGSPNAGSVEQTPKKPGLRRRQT
inactive: [1] 0.059 | [2] -0.038 | [3] 0.146 | [4] 0.101 | [5] 0.02

CALM2 (UniProt P0DP24)
inactive: [1] -0.07 | [2] -0.177 | [3] 0.009 | [4] -0.088 | [5] -0.001

CBX5 (UniProt P45973)
inactive: [1] 0.04 | [2] -0.002 | [3] -0.038 | [4] 0.031 | [5] -0.135

C18orf25 (UniProt Q96B23)
inactive: [1] 0.013 | [2] -0.035 | [3] 0.043 | [4] 0.017 | [5] -0.033

BPHL (UniProt Q86WA6)
inactive: [1] 0.284 | [2] 0.038 | [3] -0.028 | [4] 0.158 | [5] 0.014

CDK8 (UniProt P49336)
inactive: [1] -0.05 | [2] -0.108 | [3] 0.202 | [4] 0.017 | [5] -0.045

CHCHD4 isoform 2 (UniProt Q8N4Q1)
inactive: [1] 0.04 | [2] -0.076 | [3] -0.101 | [4] -0.189 | [5] -0.168

AUH (UniProt Q13825)
inactive: [1] 0.034 | [2] 0 | [3] 0.129 | [4] -0.112 | [5] -0.009

CCDC47 (UniProt Q96A33)
inactive: [1] -0.043 | [2] 0.005 | [3] 0.022 | [4] 0.017 | [5] 0.018

BAG4 (UniProt O95429)
inactive: [1] 0.059 | [2] 0.021 | [3] -0.023 | [4] 0.03 | [5] 0.003

BTK isoform 2 (UniProt Q06187)
inactive: [1] -0.049 | [2] -0.033 | [3] 0.012 | [4] -0.002 | [5] -0.064
